From the supplement of paper PMC8728848
About 410 targets per protein were measured; listed, in parts, are those with the strongest signals and a random draw of the rest.

Tests used:
Assay in all cases: glycan array binding signal (z-score within array); higher = stronger binding
Details in all cases: glycan notation: IUPAC condensed, linker removed
GalNAc(a1-3)Gal = target: GalNAc(a1-3)Gal
Procedure, shortened: (§1)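 Glycan array data came from 3228 arrays in the Consortium for Functional Glycomics database, and only arrays with an available protein sequence were kept. Glycan names were put into IUPAC-condensed notation, and columns mapping to the same glycan were averaged. The binding signal is a within-array Z-score, averaged across arrays of one protein sequence run at different concentrations or buffers and across linkers. A negative Z-score can be read as non-binding.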

Glc(a1-4)Glc = target: Glc(a1-4)Glc
Procedure, shortened: as §1

GlcA(b1-3)Gal = target: GlcA(b1-3)Gal
Procedure, shortened: as §1

[1] = target: GlcNAc(a1-4)Gal(b1-4)GlcNAc(b1-3)Gal(b1-4)Glc
Procedure, shortened: as §1

[2] = target: GlcNAc(a1-6)Gal(b1-4)GlcNAc
Procedure, shortened: as §1

[3] = target: GlcNAc(b1-2)[GlcNAc(b1-4)]Man(a1-3)[GlcNAc(b1-4)][GlcNAc(b1-2)[GlcNAc(b1-6)]Man(a1-6)]Man(b1-4)GlcNAc(b1-4)[Fuc(a1-6)]GlcNAc
Procedure, shortened: as §1

[4] = target: GlcNAc(b1-4)GlcNAc(b1-4)GlcNAc
Procedure, shortened: as §1

[5] = target: GlcNAc(b1-4)GlcNAc(b1-4)GlcNAc(b1-4)GlcNAc(b1-4)GlcNAc
Procedure, shortened: as §1

Neu5Ac(a2-3)Gal = target: Neu5Ac(a2-3)Gal
Procedure, shortened: as §1

[6] = target: Neu5Ac(a2-3)Gal(b1-3)GlcNAc(b1-2)Man(a1-3)[Neu5Ac(a2-3)Gal(b1-3)GlcNAc(b1-2)Man(a1-6)]Man(b1-4)GlcNAc(b1-4)GlcNAc
Procedure, shortened: as §1

[7] = target: Neu5Ac(a2-3)Gal(b1-3)]Neu5Ac(a2-3)Gal(b1-4)]GlcNAc
Procedure, shortened: as §1

[8] = target: Neu5Ac(a2-3)Gal(b1-4)GlcNAc(b1-2)[Neu5Ac(a2-3)Gal(b1-4)GlcNAc(b1-4)]Man(a1-3)[GlcNAc(b1-4)][Neu5Ac(a2-3)Gal(b1-4)GlcNAc(b1-2)[Neu5Ac(a2-3)Gal(b1-4)GlcNAc(b1-6)]Man(a1-6)]Man(b1-4)GlcNAc(b1-4)GlcNAc
Procedure, shortened: as §1

[9] = target: Neu5Ac(a2-3)Gal(b1-4)GlcNAc(b1-3)Gal(b1-4)GlcNAc(b1-3)GalNAc
Procedure, shortened: as §1

[10] = target: Neu5Ac(a2-3)Gal(b1-4)[Fuc(a1-3)]GlcNAc(b1-3)GalNAc
Procedure, shortened: as §1

[11] = target: Neu5Ac(a2-3)[GalNAc(b1-4)]Gal(b1-4)Glc
Procedure, shortened: as §1

[12] = target: Neu5Ac(a2-6)Gal(b1-4)GlcNAc(b1-2)Man(a1-3)[Gal(b1-4)GlcNAc(b1-2)Man(a1-6)]Man(b1-4)GlcNAc(b1-4)GlcNAc
Procedure, shortened: as §1

[13] = target: Neu5Ac(a2-6)Gal(b1-4)GlcNAc(b1-2)Man(a1-3)[Neu5Ac(a2-6)Gal(b1-4)GlcNAc(b1-2)Man(a1-6)]Man(b1-4)GlcNAc(b1-4)[Fuc(a1-6)]GlcNAc
Procedure, shortened: as §1

[14] = target: Neu5Ac(a2-6)Gal(b1-4)GlcNAc(b1-2)Man(a1-6)Man(b1-4)GlcNAc(b1-4)GlcNAc
Procedure, shortened: as §1

[15] = target: Neu5Ac(a2-6)Gal(b1-4)GlcNAc(b1-2)[Neu5Ac(a2-6)Gal(b1-4)GlcNAc(b1-6)]Man(a1-6)[Neu5Ac(a2-6)Gal(b1-4)GlcNAc(b1-2)Man(a1-3)][GlcNAc(b1-4)]Man(b1-4)GlcNAc(b1-4)GlcNAc
Procedure, shortened: as §1

[16] = target: Neu5Ac(a2-6)Gal(b1-4)GlcNAc(b1-3)Gal(b1-4)GlcNAc(b1-3)Gal(b1-4)GlcNAc(b1-2)Man(a1-3)[Neu5Ac(a2-6)Gal(b1-4)GlcNAc(b1-3)Gal(b1-4)GlcNAc(b1-3)Gal(b1-4)GlcNAc(b1-2)Man(a1-6)]GalNAc
Procedure, shortened: as §1

[17] = target: Neu5Ac(a2-6)Gal(b1-4)GlcNAc(b1-3)GalNAc
Procedure, shortened: as §1

[18] = target: Neu5Ac(a2-6)GalNAc(b1-4)GlcNAc6S
Procedure, shortened: as §1

[19] = target: Neu5Ac(a2-8)Neu5Ac(a2-3)[Gal(b1-3)GalNAc(b1-4)]Gal(b1-4)Glc
Procedure, shortened: as §1

[20] = target: Neu5Ac(a2-8)Neu5Ac(a2-8)Neu5Ac(a2-3)Gal(b1-4)Glc
Procedure, shortened: as §1

[21] = target: Neu5Gc(a2-3)Gal(b1-3)GlcNAc
Procedure, shortened: as §1

[22] = target: Neu5Gc(a2-8)Neu5Gc(a2-3)Gal(b1-4)GlcNAc
Procedure, shortened: as §1

B1: SP15308B-bot-339-22-339 (Bacteroides ovatus) (protein)
chain: NEWEDEQYEQYVSFKAPIASGSDGVTTIYVRYKDNGKVTYQLPIIVSGSTVNSQDRDIHIAVDKDTLKTLNIERFSLYRPELWYTEMEEDKYEFPETVHIPAGSCVELLNIDFNLQDIDMLEKWVLPLTIVDDGSYAYQSHPRKNYAKALLKVVPFNNYSGSYTASSMKVYTYINGKPDTNARTTDKRTGYVVDNNSIFFYAGLINEDMDKDMRKKYKINVHFKEDGTLDMKQDDPSNEMEFELIGTPTYSSTSVMDATRPYLERRYVQIMFEYDFQDFTYGGSGTEVIPIKYRVAGSMTLLRNINTQIPDEDQQIEW
glycan array binding signal (z-score) (GalNAc(a1-3)Gal): 3.52 | glycan array binding signal (z-score) (Glc(a1-4)Glc): 0.066 | glycan array binding signal (z-score) (GlcA(b1-3)Gal): 0.229 | glycan array binding signal (z-score) [1]: -0.022 | glycan array binding signal (z-score) [2]: -0.154 | glycan array binding signal (z-score) [3]: -0.263 | glycan array binding signal (z-score) [4]: -0.544 | glycan array binding signal (z-score) [5]: -0.482 | glycan array binding signal (z-score) (Neu5Ac(a2-3)Gal): -0.692 | glycan array binding signal (z-score) [6]: -0.211 | glycan array binding signal (z-score) [7]: -0.519 | glycan array binding signal (z-score) [8]: -0.547 | glycan array binding signal (z-score) [9]: -0.308 | glycan array binding signal (z-score) [10]: 2.38 | glycan array binding signal (z-score) [11]: -0.526 | glycan array binding signal (z-score) [12]: 0.001 | glycan array binding signal (z-score) [13]: 1.73 | glycan array binding signal (z-score) [14]: -0.086 | glycan array binding signal (z-score) [15]: -0.729 | glycan array binding signal (z-score) [16]: 0.664 | glycan array binding signal (z-score) [17]: -0.409 | glycan array binding signal (z-score) [18]: -0.231 | glycan array binding signal (z-score) [19]: -0.005 | glycan array binding signal (z-score) [20]: -0.189 | glycan array binding signal (z-score) [21]: -0.652 | glycan array binding signal (z-score) [22]: -0.454
